Outcome and AC50 data for six compounds are collected here from PubChem BioAssay (EPA / NIEHS).

The AC50 is the midpoint of the concentration-response curve, whichever way the signal moves.

A short description of assay [1]: ATG_E_Box_CIS: Attagene CIS-FACTORIAL HepG2 Assay for human Enhancer Box (E-box) (AID 2282936). As to conditions: HepG2 E-box cis-reporter transcription, actives raise or lower the signal. The method, boiled down:
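Fluorescent reporter fragments separated by capillary electrophoresis gave the signal; mRNA came from HepG2 cells transfected with cis-element reporters and treated 24 h. Curves fitted bidirectionally relative to DMSO controls.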

Assay [2] is described as follows: ATG_M_61_CIS: Attagene CIS-FACTORIAL HepG2 Assay for M61 Transcription Factor (Internal Marker) (AID 2282937). To be noted: HepG2 Attagene CIS-FACTORIAL M61 internal marker reporter; actives raise or lower the signal. Summed up:
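Cells were transfected with reporter units under cis-regulatory promoters, treated with chemicals for 24 h, then lysed for RNA. Reporter transcripts were quantified by RT-PCR and capillary electrophoresis, and activity was fitted bidirectionally against DMSO.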

Assay [3] can be described thus: ATG_EGR_CIS: Attagene CIS-FACTORIAL HepG2 Assay for human Early Growth Response 1 (EGR1) (AID 2282938). To be noted: HepG2 Attagene CIS-FACTORIAL EGR reporter mRNA; actives raise or lower the signal. The method, boiled down: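 Endogenous TF activity in HepG2 liver cells was gauged through cis-promoter reporter constructs transiently transfected. After 24 h dosing, reporter mRNA was quantified by RT-PCR and capillary electrophoresis, and curves fitted in both directions versus DMSO.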

Assay [4] can be described thus: ATG_M_19_CIS: Attagene CIS-FACTORIAL HepG2 Assay for M19 Transcription Factor (Internal Marker) (AID 2282939). To be noted: HepG2 Attagene CIS-FACTORIAL M19 internal marker reporter; actives raise or lower the signal. The method, boiled down:
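Chemical-treated HepG2 (24 h) with MRTU constructs; reporter transcripts detected by fluorescent RT-PCR fragment analysis on capillary electrophoresis. Internal background marker, DMSO as baseline.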

The nature of assay [5]: ATG_Ets_CIS: Attagene CIS-FACTORIAL HepG2 Assay for human Erythroblast Transformation Specific (ETS) (AID 2282941). To be noted: HepG2 ETS cis-reporter transcription, actives raise or lower the signal. Summed up: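 Endogenous transcription factor activity read as reporter mRNA via RT-PCR and capillary electrophoresis, with gain or loss fitted bidirectionally against DMSO. Human HepG2 liver cells, transiently transfected CIS reporter constructs, 24 h exposure.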

The target in assay [6] is Hepatocyte nuclear factor 3-beta (Homo sapiens) (UniProt Q9Y261). Put plainly: ATG_FoxA2_CIS: Attagene CIS-FACTORIAL HepG2 Assay for human Forkhead box A2 (FOXA2) (AID 2282942). To be noted: HepG2 cis-reporter transcription factor activity, 24 h; actives raise or lower the signal. The method, boiled down:
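Endogenous transcription factor activity was read in HepG2 cells carrying transiently transfected cis-promoter reporter units. After 24 h dosing, reporter mRNA was quantified by RT-PCR and capillary electrophoresis, and values fitted bidirectionally versus DMSO.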

Assay [7] in a line: ATG_FoxO_CIS: Attagene CIS-FACTORIAL HepG2 Assay for human Forkhead box O (FoxO) (AID 2282943). As to conditions: HepG2 Attagene cis-reporter, FoxO element, mRNA; actives raise or lower the signal. The method, boiled down: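 HepG2, transient MRTU transfection (cis element, endogenous TFs). Dose 24 h. TriZol RNA → oligo(dT) RT → PCR → 6-FAM primer extension → HpaI cut → CE. Gain/loss vs DMSO.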

A short description of assay [8]: ATG_GATA_CIS: Attagene CIS-FACTORIAL HepG2 Assay for human GATA Binding Protein (AID 2282944). To be noted: HepG2 GATA cis-element reporter, Attagene multiplex mRNA; actives raise or lower the signal. Summed up: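 Transfected cis-reporter HepG2 cells were treated with chemicals for 24 hours. Total RNA was then converted to cDNA, amplified with reporter-specific primers and analysed by fluorescent capillary electrophoresis, using DMSO-treated wells as baseline.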

The nature of assay [9]: ATG_GLI_CIS: Attagene CIS-FACTORIAL HepG2 Assay for human Zinc Finger Protein GLI1 (AID 2282945). As to conditions: HepG2, Attagene cis-factorial reporter mRNA, GLI element; actives raise or lower the signal. Summed up:
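Bidirectional curve fits relative to DMSO, using reporter mRNA levels from RT-PCR plus capillary electrophoresis. Cells were HepG2 transiently carrying cis-regulated reporter constructs, harvested 24 h after dosing.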

Assay [10] in a line: ATG_GRE_CIS: Attagene CIS-FACTORIAL HepG2 Assay for human Glucocorticoid Response Elements (GRE) (AID 2282947). To be noted: HepG2 GRE cis-reporter, Attagene multiplex mRNA; actives raise or lower the signal. Summed up:
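Multiplexed cis-reporter mRNA induction, HepG2, 24 h post-dose. RT-PCR, FAM-labelled, HpaI-digested amplicons by CE. Bidirectional fit vs DMSO.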

Assay [11] in a line: ATG_ISRE_CIS: Attagene CIS-FACTORIAL HepG2 Assay for human Interferon Regulatory Factor 1 (IRF1) binding to an Interferon-Stimulated Response Element (ISRE) (AID 2282948). As to conditions: HepG2 ISRE cis-reporter (Attagene), mRNA transcription readout; actives raise or lower the signal. The method, boiled down: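 Endogenous transcription factor activity read as reporter transcript abundance via RT-PCR and capillary electrophoresis. HepG2 cells transiently transfected, 24 h chemical exposure. Gain or loss fitted against DMSO baseline.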

The nature of assay [12]: ATG_M_32_CIS: Attagene CIS-FACTORIAL HepG2 Assay for M32 Transcription Factor (Internal Marker) (AID 2282949).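 Further: background control marker of the multiplexed CIS panel rather than a real target.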 To be noted: HepG2 Attagene cis-factorial M32 reporter, mRNA; actives raise or lower the signal. Summed up:
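Transient MRTU transfection of HepG2; 24 h compound treatment; TriZol RNA, oligo(dT) RT, reporter PCR, 6-FAM primer extension, HpaI cut, CE. Gain/loss of signal vs DMSO.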

Assay [13] can be described thus: ATG_M_06_CIS: Attagene CIS-FACTORIAL HepG2 Assay for M06 Transcription Factor (Internal Marker) (AID 2282950). As to conditions: HepG2 Attagene CIS-FACTORIAL M06 internal marker reporter; actives raise or lower the signal. The method, boiled down: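 Cells (HepG2, transiently carrying cis-driven reporter units) receive chemical for 24 h before RNA isolation. Reporter cDNA is PCR-amplified, FAM-labelled by primer extension, HpaI-digested and sized on a capillary analyser.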

In assay [14] the target is Hepatocyte nuclear factor 6 (Homo sapiens) (UniProt Q9UBC0). Put plainly: ATG_HNF6_CIS: Attagene CIS-FACTORIAL HepG2 Assay for human Hepatocyte Nuclear Factor 6 (HNF6) (AID 2282952). To be noted: HepG2 Attagene cis-factorial HNF6 reporter transcription; actives raise or lower the signal. Summed up:
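Readout: fluorescent reporter-transcript fragments resolved by capillary electrophoresis after RT-PCR, reflecting endogenous factor activity in transfected HepG2. Exposure 24 h. Gain or loss of signal fitted bidirectionally against DMSO.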

Assay [15] concerns the target Heat shock factor protein 1 (Homo sapiens) (UniProt Q00613). Put plainly: ATG_HSE_CIS: Attagene CIS-FACTORIAL HepG2 Assay for human Heat Shock Transcription Factor 1 (HSE) (AID 2282953). To be noted: HepG2 HSE cis-reporter, Attagene RNA transcription; actives raise or lower the signal. Summed up:
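Liver-derived HepG2 cells carry transiently introduced multiple reporter units governed by cis promoters. Reporter RNA measured 24 h post-dose through reverse transcription, PCR amplification, fluorescent labelling and capillary electrophoresis, normalised to DMSO.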

A short description of assay [16]: ATG_MRE_CIS: Attagene CIS-FACTORIAL HepG2 Assay for human Metal Responsive Element (MRE) (AID 2282954). To be noted: HepG2 MRE cis-reporter transcription, Attagene multiplex; actives raise or lower the signal. Summed up: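 Multiplexed cis-reporter assay in human HepG2 liver cells, 24 h incubation with test chemical. Reporter transcripts measured by RT-PCR and capillary electrophoresis; values from bidirectional curve fitting versus DMSO.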

A short description of assay [17]: ATG_PBREM_CIS: Attagene CIS-FACTORIAL HepG2 Assay for human Phenobarbital-responsive Enhancer Module (PBREM) (AID 2282955). To be noted: HepG2 PBREM cis-reporter, Attagene multiplexed transcription; actives raise or lower the signal. Summed up:
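Fluorescence of labelled reporter cDNA fragments, resolved by capillary electrophoresis, gives mRNA induction in transfected HepG2 cells treated for 24 h; DMSO serves as negative control and baseline.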

The target of assay [18] is Hypoxia-inducible factor 1-alpha (Homo sapiens) (UniProt Q16665). The experiment in a line: ATG_HIF1a_CIS: Attagene CIS-FACTORIAL HepG2 Assay for human Hypoxia Inducible Factor 1 (HIF1A) (AID 2282951). To be noted: HepG2 Attagene cis-factorial HIF1a reporter transcription; actives raise or lower the signal. Summed up: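 Measures endogenous transcription-factor activity through cis-regulated reporter mRNA in HepG2. Cells dosed 24 h; transcripts quantified by RT-PCR with 6-FAM-labelled products separated by capillary electrophoresis; DMSO serves as negative control.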
Sequence of Hypoxia-inducible factor 1-alpha (Homo sapiens) (Q16665 whole entry, looked up): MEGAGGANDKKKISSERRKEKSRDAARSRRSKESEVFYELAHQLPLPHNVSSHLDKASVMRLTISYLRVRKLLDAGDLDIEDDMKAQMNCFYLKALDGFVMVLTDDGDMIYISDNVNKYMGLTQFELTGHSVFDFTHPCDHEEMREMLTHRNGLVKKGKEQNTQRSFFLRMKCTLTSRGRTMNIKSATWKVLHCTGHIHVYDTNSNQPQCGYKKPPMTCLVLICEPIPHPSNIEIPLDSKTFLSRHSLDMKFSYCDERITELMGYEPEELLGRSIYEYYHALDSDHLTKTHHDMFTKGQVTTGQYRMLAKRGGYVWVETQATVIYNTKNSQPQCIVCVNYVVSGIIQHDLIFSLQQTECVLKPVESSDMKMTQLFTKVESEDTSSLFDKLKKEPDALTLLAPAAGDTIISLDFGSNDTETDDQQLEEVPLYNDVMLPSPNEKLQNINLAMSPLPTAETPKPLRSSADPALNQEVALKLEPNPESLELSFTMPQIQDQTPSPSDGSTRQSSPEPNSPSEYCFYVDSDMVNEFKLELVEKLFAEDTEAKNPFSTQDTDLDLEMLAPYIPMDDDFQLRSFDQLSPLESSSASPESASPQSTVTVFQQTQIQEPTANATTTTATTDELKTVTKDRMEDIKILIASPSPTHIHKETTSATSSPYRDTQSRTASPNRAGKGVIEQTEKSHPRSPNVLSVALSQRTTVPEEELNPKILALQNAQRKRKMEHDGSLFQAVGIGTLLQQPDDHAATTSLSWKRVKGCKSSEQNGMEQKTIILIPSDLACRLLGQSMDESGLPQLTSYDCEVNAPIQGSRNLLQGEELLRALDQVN

Assay [19] concerns the target Bile acid receptor (Homo sapiens) (UniProt Q96RI1). The experiment in a line: ATG_IR1_CIS: Attagene CIS-FACTORIAL HepG2 Assay for human Nuclear Receptor Subfamily 1 Group H Member 4 (NR1H4), IR1 submotif (AID 2282946). As to conditions: IR1 reporter transcription, actives raise or lower the signal. Summed up:
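HepG2 cells transiently transfected with multiplexed cis-element reporter units read endogenous transcription factor activity. After 24 h compound exposure, reporter mRNA was quantified by RT-PCR, fluorescent labelling, HpaI digestion and capillary electrophoresis; bidirectional fitting versus DMSO baseline.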

Activity calls are given as the source filed them. How the source made its calls: active means hit-call score of the fitted dose curve at least 0.9, where 1 is the maximum; inactive means score below 0.9.

Sequence of Heat shock factor protein 1 (Homo sapiens) (Q00613 whole entry, looked up): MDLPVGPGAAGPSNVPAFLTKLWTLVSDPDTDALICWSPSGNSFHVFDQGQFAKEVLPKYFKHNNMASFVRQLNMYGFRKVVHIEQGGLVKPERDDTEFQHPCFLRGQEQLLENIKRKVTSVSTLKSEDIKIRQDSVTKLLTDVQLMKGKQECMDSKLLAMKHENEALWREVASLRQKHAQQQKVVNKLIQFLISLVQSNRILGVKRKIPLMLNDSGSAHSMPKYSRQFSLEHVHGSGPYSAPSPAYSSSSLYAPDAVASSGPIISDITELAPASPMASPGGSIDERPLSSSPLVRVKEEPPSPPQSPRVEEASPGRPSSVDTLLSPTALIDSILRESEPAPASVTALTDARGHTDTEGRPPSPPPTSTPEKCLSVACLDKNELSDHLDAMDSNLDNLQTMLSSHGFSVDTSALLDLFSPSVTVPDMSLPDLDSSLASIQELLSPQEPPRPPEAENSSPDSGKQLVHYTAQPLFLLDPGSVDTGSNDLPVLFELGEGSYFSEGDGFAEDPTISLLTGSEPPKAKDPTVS
Sequence of Hepatocyte nuclear factor 3-beta (Homo sapiens) (Q9Y261 whole entry, looked up): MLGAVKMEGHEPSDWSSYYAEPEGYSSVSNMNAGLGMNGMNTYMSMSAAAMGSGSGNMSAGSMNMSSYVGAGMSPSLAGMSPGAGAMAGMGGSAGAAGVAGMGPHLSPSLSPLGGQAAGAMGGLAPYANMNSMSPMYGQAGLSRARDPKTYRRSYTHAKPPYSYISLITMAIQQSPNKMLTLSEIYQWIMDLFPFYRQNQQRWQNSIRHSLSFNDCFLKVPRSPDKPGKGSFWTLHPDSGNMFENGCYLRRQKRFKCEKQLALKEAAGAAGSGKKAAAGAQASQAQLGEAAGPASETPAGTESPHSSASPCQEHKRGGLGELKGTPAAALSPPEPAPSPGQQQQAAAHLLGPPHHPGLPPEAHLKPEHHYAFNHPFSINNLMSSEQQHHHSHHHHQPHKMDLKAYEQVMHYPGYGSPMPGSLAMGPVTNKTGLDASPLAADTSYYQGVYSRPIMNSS
Sequence of Hepatocyte nuclear factor 6 (Homo sapiens) (Q9UBC0 whole entry, looked up, the tested form may be a part): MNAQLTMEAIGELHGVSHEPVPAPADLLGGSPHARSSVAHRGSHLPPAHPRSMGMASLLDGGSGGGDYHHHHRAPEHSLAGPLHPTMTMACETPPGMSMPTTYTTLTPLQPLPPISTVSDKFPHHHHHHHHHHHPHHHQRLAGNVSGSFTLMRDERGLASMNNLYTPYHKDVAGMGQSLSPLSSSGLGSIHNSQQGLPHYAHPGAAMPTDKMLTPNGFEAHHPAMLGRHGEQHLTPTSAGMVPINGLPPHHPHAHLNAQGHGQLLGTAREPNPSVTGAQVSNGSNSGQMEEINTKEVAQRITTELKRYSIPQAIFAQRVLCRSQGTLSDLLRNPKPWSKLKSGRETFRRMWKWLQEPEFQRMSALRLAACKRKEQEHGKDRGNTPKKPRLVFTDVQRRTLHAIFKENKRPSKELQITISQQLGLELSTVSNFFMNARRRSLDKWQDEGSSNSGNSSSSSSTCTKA
Sequence of Bile acid receptor (Homo sapiens) (Q96RI1 whole entry, looked up): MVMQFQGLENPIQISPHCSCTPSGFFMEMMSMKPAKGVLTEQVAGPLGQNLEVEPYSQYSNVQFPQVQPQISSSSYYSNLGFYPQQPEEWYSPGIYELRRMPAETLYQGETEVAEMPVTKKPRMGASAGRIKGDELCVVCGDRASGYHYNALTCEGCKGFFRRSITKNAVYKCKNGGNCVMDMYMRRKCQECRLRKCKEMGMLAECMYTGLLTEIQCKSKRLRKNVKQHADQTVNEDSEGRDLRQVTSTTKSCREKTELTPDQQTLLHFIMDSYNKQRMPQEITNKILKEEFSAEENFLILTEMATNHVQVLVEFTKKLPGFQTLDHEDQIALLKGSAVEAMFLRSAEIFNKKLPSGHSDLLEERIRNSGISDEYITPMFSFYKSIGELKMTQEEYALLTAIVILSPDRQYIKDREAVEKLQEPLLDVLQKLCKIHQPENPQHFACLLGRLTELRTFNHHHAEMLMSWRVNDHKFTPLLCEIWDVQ

With `CCOP(=S)(OCC)Oc1ccc2c(C)c(Cl)c(=O)oc2c1`, the outcome in [1], in assay [2], in assay [3], in [4], in assay [5] and in assay [6] was inactive. The call in assay [7], in [8], in assay [9], in [10], in [11] and in assay [12] was inactive. The outcome in assay [13], in [14], in assay [15], in assay [16] and in assay [17] was inactive.
As to `CC(C)[C@H](C(=O)O[C@H](C#N)c1cccc(Oc2ccccc2)c1)c1ccc(Cl)cc1`, the result in [1], in assay [2], in [3], in assay [4], in [5] and in assay [6] was inactive. The outcome in [7], in assay [8], in [9], in assay [11], in assay [12] and in assay [13] was inactive. Moreover, the outcome in assay [14], in [15] and in [16] was inactive. The AC50 in assay [17] is 9.24 µM (active).
Regarding `C#CC(C)(C)NC(=O)c1cc(Cl)cc(Cl)c1`, the outcome in [1], in assay [2], in [3], in [4], in assay [5] and in [6] was inactive. Further, the outcome in [7], in assay [8], in assay [9], in [10], in assay [12] and in assay [13] was inactive. Besides, the outcome in assay [18], in [14] and in assay [15] was inactive. For the same compound, the AC50 in [16] and in [17] was 50 µM (active) each time.
Turning to `CCOP(=S)(OCC)Oc1cc(C)nc(C(C)C)n1`, the result in [1], in [2], in assay [3], in assay [4], in [5] and in assay [6] was inactive. The outcome in assay [7], in assay [8], in assay [9], in assay [10], in assay [11] and in assay [12] was inactive. The call in [13], in assay [14], in assay [15] and in assay [16] was inactive. Moreover, the AC50 in assay [17] is 9.92 µM (active).
`Cc1nn(-c2cc(NS(C)(=O)=O)c(Cl)cc2Cl)c(=O)n1C(F)F`: the result in assay [1], in [2], in assay [3], in [4], in assay [5] and in assay [6] was inactive. The compound was called inactive in [7], in assay [8], in [9], in assay [12], in [13] and in [14]. Moreover, the outcome in assay [15] and in [16] was inactive.
For `CC(COc1ccc(Oc2ccccc2)cc1)Oc1ccccn1` (configuration not stated), the result in assay [1], in assay [2], in assay [4], in assay [5], in assay [6] and in [7] was inactive. Further, the outcome in assay [8], in [9], in assay [19], in assay [12], in assay [13] and in [18] was inactive. For the same compound, the outcome in [14] and in assay [16] was inactive. For the same compound, the figures for the AC50 in assay [3] and in [17] were 13.2 µM (active) and 13.8 µM (active), respectively.
